Many of the other results were omitted from the sample, so hits are more common in it than they were.
TDP1 cell noCPT – qHTS for Inhibitors of human tyrosyl-DNA phosphodiesterase 1 (TDP1): qHTS in cells in absence of CPT | DT40 Tdp1-/- hTDP1 cells, no CPT, ATP luminescence, 48 h | Potency, µM (series often up to 46.2 µM), for the others: at the highest dose activity change, negative = growth inhibition, hits mostly inhibitors | 15% of 420,000 active | AID 686978, 2013; also: potency is read from the fitted curve at half-maximal effect; nearly all actives have a fitted effect of over 55% in size
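Chicken DT40 Tdp1-/- cells stably complemented with human TDP1 were seeded at 400 cells/well with DMSO in place of 20 nM camptothecin. After compound pinning, cells grew at least 48 hr at 37 °C; viability read by CellTiter-Glo luminescence.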
HT1080-NT tox – kills 2HG-producing HT-1080-NT fibrosarcoma cells | 1.6% of 360,000 active | Potency, µM (top dose mostly 46.1 µM), for the others: at the highest dose activity, negative = less viability, most hits filed as cytotoxic | HT-1080-NT fibrosarcoma viability, CellTiter-Glo ATP luminescence, 48 h;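 also: NT is the 2HG producing partner of a matched IDH1 knockdown line; potency is read from the fitted curve at half-maximal effect; 0% = DMSO-treated cells and -100% = media-only wells without cells; nearly all actives have a fitted effect of over 55% in size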
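Toxicity toward the 2HG-producing NT line was scored as %Activity, normalised to DMSO and no-cell wells, from CellTiter-Glo luminescence after 48 hours' treatment.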
ALOX12 inh – ALOX12 (human) lipoxygenase inhibition; P18054; 1.1% of 580,000 active; Potency, µM (titrated, usually from 108 µM), for the others: top-dose activity change, negative = inhibition, most hits filed as inhibitors; purified 12hLO, xylenol orange hydroperoxide absorbance; also: potency is read from the fitted curve at half-maximal effect
Target sequence (P18054 whole entry, looked up): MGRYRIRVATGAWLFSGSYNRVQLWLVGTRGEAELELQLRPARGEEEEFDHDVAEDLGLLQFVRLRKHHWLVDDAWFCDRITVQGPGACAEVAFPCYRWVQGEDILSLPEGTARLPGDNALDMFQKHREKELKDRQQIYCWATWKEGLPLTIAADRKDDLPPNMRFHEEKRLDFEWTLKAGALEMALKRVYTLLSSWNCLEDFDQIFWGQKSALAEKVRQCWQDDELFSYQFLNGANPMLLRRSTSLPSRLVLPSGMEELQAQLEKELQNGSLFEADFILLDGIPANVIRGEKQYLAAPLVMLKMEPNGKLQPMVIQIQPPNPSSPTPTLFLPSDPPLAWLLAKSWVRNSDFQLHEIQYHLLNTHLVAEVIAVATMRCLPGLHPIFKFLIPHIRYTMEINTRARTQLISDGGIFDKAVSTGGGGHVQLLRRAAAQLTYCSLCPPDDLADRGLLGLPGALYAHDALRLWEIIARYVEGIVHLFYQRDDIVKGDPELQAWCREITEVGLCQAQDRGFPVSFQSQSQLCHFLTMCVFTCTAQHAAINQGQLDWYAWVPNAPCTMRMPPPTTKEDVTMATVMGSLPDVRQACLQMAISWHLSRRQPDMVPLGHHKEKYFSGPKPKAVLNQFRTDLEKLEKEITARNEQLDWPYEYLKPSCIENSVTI
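Purified human 12hLO (150 nM final) in 25 mM Hepes, 0.01% Triton X-100, pH 7.0 was preincubated 15 min at room temperature with compound. Then 40 uM arachidonic acid was added, 30 min. Hydroperoxide was read by Fe-XO absorbance ratio 573/405 nm.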
TDP1 cell CPT – DT40-hTDP1 cell growth loss with CPT; chicken DT40 Tdp1-/-;hTDP1 cells + 20 nM CPT, ATP luminescence, 48 h; Potency, µM (series often up to 46.2 µM), without a hit: at the highest dose activity change, negative = growth inhibition, most hits filed as inhibitors; 12% of 420,000 active; AID 686979; also: potency is read from the fitted curve at half-maximal effect; nearly all actives have a fitted effect of over 55% in size
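Chicken DT40 Tdp1-/- cells stably complemented with human TDP1 were seeded at 400 cells/well in medium containing 20 nM camptothecin, exposed to pin-transferred compounds, and grown at 37 °C for at least 48 hr. Viability was read as ATP luminescence.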
HT1080 IDH1KD tx – HT-1080 IDH1 knockdown cell toxicity (counter line); HT-1080 IDH1 knockdown viability, ATP luminescence, 48 h; Potency, µM (highest dose often 46.1 µM), without a hit: top-dose activity, negative = toxicity, usual class: cytotoxic; 2% of 360,000 active;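 also: potency is read from the fitted curve at half-maximal effect; 0% = DMSO wells and -100% = cell-free medium wells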
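After a 2 h attachment period, IDH1KD HT-1080 cells took pin-transferred compound for 48 h at 37 °C; ATP-based luminescence after 10 min room-temperature reagent incubation reported viability.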
IL1B secr inh – inhibitors of inflammasome signaling (IL-1 beta secretion) | THP-1 LPS/ATP IL-1B secretion, AlphaLISA, 16 h; stronger effect = lower value | activity change, % at 57.5 µM | 4.7% of 360,000 active; in the data active = activity change below about -50%; inconclusive = mostly about -30% to -49%
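THP-1 cells pretreated 1 hr with compounds (up to 57.5 uM final), then stimulated with LPS (250 ng/mL final) plus ATP (1.25 mM final); secreted IL-1B measured by AlphaLISA after 16 hr, decreased signal indicating inhibition.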
Numbers without * were called inactive; i = inactive; ? = inconclusive; · = no result shown; [ ] = remark or other dose. Unless noted, calls follow the shape of the dose curve; as a rule, active = well fitted curve in the direction sought with a large enough effect; inconclusive = small, poorly fitted or top-dose-only effect, or another doubt; inactive = no such curve, though single readings can be large; an effect the other way counts as inactive or inconclusive. Unless noted, % is scaled to controls: 0 for no effect and ±100 for the full control effect.

SMILES | TDP1 cell noCPT | HT1080-NT tox | ALOX12 inh | TDP1 cell CPT | HT1080 IDH1KD tx | IL1B secr inh
Cc1ccc(N2C(=O)CC(Sc3ccccc3C(=O)O)C2=O)cc1C (stereo unspecified) | 12µM* | 0% | 11% | 4.1µM* | 0% | 0
Cc1nc2ccc(S(=O)(=O)NC(C(=O)N3CCN(c4ccc(Cl)cc4)CC3)C(C)C)cc2s1 (stereo unspecified) | ? | · | -25% | ? | · | ·
O=C(c1ccc(Oc2ccc(C(F)(F)F)cc2[N+](=O)[O-])cc1)N1CCOCC1 | 15µM* | -1% | 0% | ? | -3% | 10
O=C(COc1cccnc1[N+](=O)[O-])Nc1cccc2ccccc12 | -2% | -5% | · | -15% | -4% | -1
COc1cccc(NC(=O)CN(C)C(=O)CNC(=O)c2ccc(Oc3ccccc3)cc2)c1 | ? | -19% | -39% | ? | -21% | -96*
CCOc1ccc(Nc2nc(Cc3nnc(SCC(=O)NCc4ccco4)n3CC)cs2)cc1 | 13µM* | -5% | 4% | 13µM* | -5% | 19
O=C(NC1CCCCC1)c1nn2c(C(F)(F)F)cc(-c3ccco3)nc2c1Br | -19% | -9% | ? | -2% | 0% | 0
COc1ccc(NC(=O)OCCN2CCN(Cc3ccccc3)CCC2=O)cc1 | -16% | 13% | 18% | -20% | -3% | 27
Cc1nc(N2CCCCC2)n(CC(=O)Nc2cccc(F)c2)c(=O)c1C | · | · | -17% | · | · | ·
O=C(Oc1ccc(OCc2ccccc2)cc1)c1ccc(F)cc1Cl | · | · | -13% | · | · | ·
COc1ccccc1CNc1nc(C)c(C(C)=O)s1 | 16µM* | -3% | ? | 21µM* | -6% | -1
CCc1ccc(N(C(=O)c2ccco2)C(C(=O)NC2CCCC2)c2ccncc2)cc1 (stereo unspecified) | ? | -18% | -32% | -27% | -2% | -3
CNC(=O)NC(=O)C(C)Sc1ccccc1Cl (stereo unspecified) | · | · | -6% | · | · | ·
Cc1ccc(C(C)C)c(OCCNCc2ccccc2)c1 | 21µM* | 5% | ? | ? | 0% | ?
COc1ccc(-c2cc(N3CCC(NC(=O)c4cc(Cl)ccc4F)CC3)n[nH]2)cc1 | · | · | 48% | · | · | ·
Cc1cccc(C(=O)Oc2cccc(OC(=O)c3cccc(C)c3)c2C)c1 | · | · | 4% | · | · | ·
Cc1cccc(N2CCN(c3ncnc4c3nc3n4CCCCC3)CC2C)c1 (stereo unspecified) | 9.2µM* | · | 1% | 7.3µM* | · | ·
COc1ccc(C(C(=O)NC2CCCCC2)N(C(=O)c2sc(C)nc2C)c2ccc(OC)cc2)cc1 (stereo unspecified) | -22% | 3% | ? | ? | -4% | 5
COc1ccc(Nc2c(-c3ccccn3)nc3ccc(Cl)cn23)cc1 | 1.6µM* | · | -10% | 12µM* | · | ·
CCOc1ccc(Cl)cc1-c1cc(C(=O)Nc2cc(OC)c(OC)c(OC)c2)[nH]n1 | 16µM* | ? | 14% | 21µM* | ? | -16
NC(=S)N/N=C/c1ccc(-c2cc(Cl)c(Cl)cc2Cl)o1 | 4.6µM* | ? | ? | 3.7µM* | ? | 29
O=C(NC(c1ccccc1)c1ccccc1)c1cccs1 | · | · | 12% | · | · | ·
Cc1cc(C)c(C(=O)Nc2ccccc2)c(SCC(=O)Nc2ccc(Br)cc2C)n1 | 23µM* | · | 3% | 16µM* | · | ·
COc1cccc(-n2c(=O)c3c(C)c(C(=O)N(C)C)sc3n(Cc3ccc(F)cc3Cl)c2=O)c1 | 18µM* | · | -24% | ? | · | ·
COc1cc2c(cc1OC)C(C(=O)Nc1ccc3c(c1)OCCO3)C1c3ccccc3CCN1C2=O (stereo unspecified) | 23µM* | -16% | -23% | ? | -18% | -14
SMILES | TDP1 cell noCPT | HT1080-NT tox | ALOX12 inh | TDP1 cell CPT | HT1080 IDH1KD tx | IL1B secr inh
COc1ccc(CNC(=O)[C@H]2O[C@H](CCN3CCCC3)CC[C@@H]2O)cc1 | · | · | 17%[176 µM] | · | · | ·
Cc1nc(COc2ccccc2C(=O)N2CCC(C)CC2)no1 | · | · | 43% | · | · | ·
O=C(NN=Cc1ccccc1O)C(O)c1ccccc1 (stereo unspecified) | 21µM* | -23% | -23% | ? | ? | 127
Cc1c(Cl)cccc1-n1ncc(C(=O)Nc2ccc(Br)cc2F)c1C1CCNCC1 | 5.2µM* | · | ? | 4.1µM* | · | ·
O=C(N/N=C/c1ccc(O)cc1O)c1ccncc1 | 4.6µM* | ? | 21% | 8.2µM* | 7.3µM* | 176
Cc1ccc(C(=O)c2ccccc2C(=O)O)c(O)c1 | 0% | 3% | 13% | -20% | 2% | 24
CCOC(=O)C1(C)Oc2ccccc2C(c2ccc(OC)cc2)=C1C(=O)OC (stereo unspecified) | ? | 1% | -12% | ? | -3% | -12
Cc1cc(/C=C2/NC(=O)NC2=O)c(C)n1-c1ccccn1 | -10% | -5% | ? | -5% | 2% | 42
COc1ccccc1C1=NS(=O)(=O)N(C)C(C(=O)N2CCCCC2C)=C1 (stereo unspecified) | · | · | -1% | · | · | ·
CC1CCN(c2ccc3nnc(CCC(=O)NC(C)CCc4ccco4)n3n2)CC1 (stereo unspecified) | · | · | 7% | · | · | ·
O=C(NCCCN1CCCCCC1)C(c1ccccc1)C1CCCCC1 (stereo unspecified) | 16µM* | · | 3% | ? | · | ·
Cc1ccc(S(=O)(=O)Nc2ccc(O)c(Sc3ncn[nH]3)c2)cc1 | 3% | 14% | ? | 14% | 4% | 7
CCOc1cc(CNCCO)cc(Br)c1OCc1cccs1 | 18µM* | ? | 0% | 15µM* | 11µM* | -60*
CCOc1ccccc1NC(=O)C1CCCN(S(=O)(=O)c2ccc3c(c2)C(C)(C)C(=O)N3C)C1 (stereo unspecified) | ? | 3% | 13%[57.4 µM] | 18µM* | -16% | -4
Cn1c2ccccc2c2cc(/C=C(\NC(=O)c3ccccc3)C(=O)O)ccc21 | -9% | -11% | ? | 11% | -1% | 18
Cc1cccc(N2CCN(C(=O)c3ccc4nc(N5CCCCC5)sc4c3)CC2)c1C | 18µM* | 7% | 16% | 21µM* | 5% | 34
Cc1cccc(NC(=O)Cn2c(=O)n(Cc3ccc4c(c3)OCO4)c(=O)c3oc4ccccc4c32)c1C | 7.3µM* | · | -35% | 7.3µM* | · | ·

From PubChem
